Six1-Eya2 inh: Six1/Eya2 interaction inhibition; Q15475+O00167; AlphaScreen GST-Six1/His-Eya2 binding, biochemical; active compounds read low; activity change, % (concentration not given with the values); 0.56% of 360,000 active; AID 651725; in the data active means activity change below about -65%; inconclusive means mostly about -30% to -63%; further: on the % scale 0 is the no-effect control and ±100 the full control effect
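AlphaScreen with GST-Six1 and His-Eya2 (5X mix: 250 nM and 500 nM), glutathione donor and nickel acceptor beads; buffer 50 mM Tris pH 8.0, 300 mM NaCl, 1 mM TCEP; 1 h at 37 C in the dark.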
JMJD2A Tudor inh: inhibitors of human JMJD2A Tudor domain; AlphaScreen JMJD2A-Tudor / H3K4me3 peptide binding; Potency, µM (series often up to 114 µM), for the others: top-dose activity change, negative = inhibition, hits mostly inhibitors; 4.4% of 390,000 active; AID 504339; further: potency means the concentration at half of the fitted maximal effect; on the % scale 0 is the no-effect control and ±100 the full control effect; nearly all actives have a fitted effect of over 50% in size
CtBP-E1A inh: CtBP/E1A binding inhibition; AID 651724; 0.49% of 340,000 active; AlphaScreen GST-E1A/His-CtBP binding, 1536-well; active compounds read low; activity change, % (concentration not given with the values); in the data active means activity change below about -65%; inconclusive means mostly about -30% to -63%; further: on the % scale 0 is the no-effect control and ±100 the full control effect
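Steps: dispense buffer (Tris pH 8.0, NaCl 300 mM, TCEP 1 mM, BSA, Tween 20); add 5X protein mix (GST-E1A, His-CtBP, 125 nM each); pin 23 nL compound; 2 h at 37 °C, dark; add 5X beads (50 ug/mL); 1 h; read.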
G9a inh: G9a (human) methyltransferase inhibition | Q96KQ7 | G9a H3K9 monomethylation, AlphaScreen, 2 h | Potency, µM (series often up to 102 µM), for inactives: top-dose activity, negative = inhibition, usual class: inhibitors | 8.8% of 350,000 active; further: potency means the concentration at half of the fitted maximal effect; on the % scale 0 is the no-effect control and ±100 the full control effect; nearly all actives have a fitted effect of over 75% in size
Target sequence (Q96KQ7 913-1193 limits assumed): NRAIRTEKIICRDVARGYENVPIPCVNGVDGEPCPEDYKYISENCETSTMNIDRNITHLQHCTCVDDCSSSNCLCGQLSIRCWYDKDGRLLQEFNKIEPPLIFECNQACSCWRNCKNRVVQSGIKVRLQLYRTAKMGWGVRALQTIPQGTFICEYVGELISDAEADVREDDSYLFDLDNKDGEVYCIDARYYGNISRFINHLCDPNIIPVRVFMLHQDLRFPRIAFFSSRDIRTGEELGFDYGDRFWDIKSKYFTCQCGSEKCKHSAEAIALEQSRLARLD
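Quantitative HTS format: methyltransferase activity on a biotin-tagged H3K9 peptide is measured by AlphaScreen, using a rabbit anti-monomethyl-H3K9 antibody with streptavidin donor and anti-IgG acceptor beads. Final levels are 20 nM enzyme, 500 nM peptide, 20 uM SAM; 2 h RT.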
BAZ2B block: blocks human BAZ2B | AlphaScreen BAZ2B-H3K14Ac peptide displacement | Potency, µM (highest dose often 114 µM), for the others: at the top dose activity change, negative = inhibition, most hits filed as inhibitors | 4.4% of 360,000 active; further: potency means the concentration at half of the fitted maximal effect; on the % scale 0 is the no-effect control and ±100 the full control effect; nearly all actives have a fitted effect of over 60% in size
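AlphaScreen luminescence quantifies BAZ2B engagement of H3K14Ac peptide; the protein and biotinylated peptide are both at 50 nM final, buffer PBS pH 7.4 with 0.01% Tween-20, all steps at room temperature.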
HP1b chromo inh: inhibitors of HP1-beta chromodomain binding to methylated histone tails; Potency, µM (doses to about 114 µM), inactives show at the highest dose activity change, negative = inhibition, usual class: inhibitors; 0.56% of 390,000 active; AlphaScreen HP1-beta / biotin-H3K9me3 peptide binding; AID 540317; P83916; further: potency means the concentration at half of the fitted maximal effect; nearly all actives have a fitted effect of over 70% in size
Target sequence (P83916 whole entry, looked up): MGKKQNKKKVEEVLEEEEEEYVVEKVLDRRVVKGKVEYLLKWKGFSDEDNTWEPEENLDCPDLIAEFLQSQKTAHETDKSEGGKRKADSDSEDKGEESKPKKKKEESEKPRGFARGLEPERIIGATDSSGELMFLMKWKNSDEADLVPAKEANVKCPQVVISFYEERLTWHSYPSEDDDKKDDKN
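HP1-beta protein (50 nM final) preincubated 30 min at room temperature with biotinylated H3(1-18)K9me3 peptide (50 nM) in PBS pH 7.4, 0.01% Tween-20, then compound added for 30 min. AlphaScreen streptavidin donor/nickel chelate acceptor beads (10 ug/mL final), 30 min dark, luminescence read.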
* hit, by the source's call; ? = inconclusive; . = no result given; [ ] = dose if it differs, or a comment. In the library only some 10% were active in any assay of this set; here they are far more common. Unless noted, the call rests on the fitted dose curve; in most records, active means well fitted inhibition curve with a large enough effect; inconclusive means small, poorly fitted or top-dose-only effect; inactive means no such curve, though single readings can be large or run the other way.

SMILES	Six1-Eya2 inh	JMJD2A Tudor inh	CtBP-E1A inh	G9a inh	BAZ2B block	HP1b chromo inh
Fc1ccc(-c2csc(Nc3ccccn3)n2)cc1	-11	-27%	5	79µM*	-39%	29%
Clc1ccc(Nc2c(-c3cccs3)nc3ccc(Cl)cn23)cc1	.	-35%	.	-25%[59 µM]	-8%	5%
O=C(Nc1nc(-c2ccccn2)cs1)Nc1ccc(F)cc1F	?	40µM*	?	2.8µM*	-28%	?
COc1ccc(-c2noc(CCC(=O)NCc3cccnc3)n2)cc1OC	20	12%[57.1 µM]	0	71µM*	5%	46%
CN1CCCN(S(=O)(=O)c2cccc(Cl)c2Cl)CC1	3	-7%	-2	45µM*	-21%	35%
Cc1nc(=S)n(-c2ccccc2)[nH]1	0	7.1µM*	2	14µM*	6%	43%
O=C(NCCCN1CCN(c2ccccc2F)CC1)c1ccc2nc(N3CCCCC3)sc2c1	.	?	.	11µM*	-11%	-19%
COc1ccc(C2C=C(Nc3ccccc3)C(=O)N2c2ccccc2)cc1OC (stereo not given)	-7	-23%	4	8.9µM*	-38%	7%
O=C1N/C(=C/c2cccs2)C(=O)N1Cc1ccccc1F	-7	-13%	6	16%	-3%	29%[57 µM]
COCCN(C(=O)COC(=O)C1CCC(C(C)(C)C)CC1)c1c(N)n(Cc2ccccc2)c(=O)[nH]c1=O (stereo not given)	-1	-15%	3	32µM*	1%	21%
COc1cccc(-c2cc(C(=O)NC3CC3)c3ccccc3n2)c1	1	-1%	3	.	-8%	26%
CCN(CC(=O)Nc1ccccc1C(F)(F)F)C(=O)CCc1nc2sc3c(c2c(=O)[nH]1)CCCC3	-3	?	-14	4%[59 µM]	?	0%
C=CC(=O)NC(C)(C)Cc1ccccc1	8	-8%	-2	-2%[12.7 µM]	6%	22%
S=C(c1ccc(-c2ccccc2Cl)o1)N1CCOCC1	?	40µM*	10	?	40µM*	?
COc1ccc(C(C)=O)cc1CS(=O)(=O)CC(=O)O	-4	-2%	1	45µM*	-18%	22%
O=[N+]([O-])c1ccc(/C=N/Nc2ccnc3cc(Cl)ccc23)o1	?	40µM*	-24	40µM*	28µM*	32µM*
OCC1(CCOc2ccccc2)CCN(CC2=Cc3cc(Cl)ccc3OC2)CC1	0	-23%	-20	?	-16%	19%
CCOC(=O)c1cc(-c2ccc(OC)cc2)n(CCC(=O)Nc2ccc(OC)cc2OC)c1C	.	?	.	?	-33%	-12%
O=C(O)c1ccc(Nc2ncc([N+](=O)[O-])cc2[N+](=O)[O-])cc1	11	-21%	-1	45µM*	?	-3%
COc1ccc(NC(=O)c2cc3c(s2)-c2c(C)cccc2OC3)c(OC)c1	.	4%	.	27%[59 µM]	-5%	47%
OCCNc1nc(-c2cccs2)nc2ccccc12	.	1%	.	.	.	14%
COc1ccc(CCNCC(=O)N2C(C)CCCC2C)cc1OC (stereo not given)	-7	0.79µM*	-2	-10%	79µM*	?
O=C(NCCCN1CCOCC1)C(=O)N/N=C/c1ccccc1O	-75*	28µM*	?	29%	28µM*	65%
CCN(CC)c1ccc(/C=N/N2CCN(Cc3ccc(Cl)cc3)CC2)c(O)c1	-5	?	-21	10µM*	3.5µM*	?
CC(Oc1cccc2cccnc12)C(=O)N/N=C/c1ccccc1 (stereo not given)	-5	-4%	-17	5%	8%	14%
SMILES	Six1-Eya2 inh	JMJD2A Tudor inh	CtBP-E1A inh	G9a inh	BAZ2B block	HP1b chromo inh
O=C1/C(=C\c2ccccc2)CN(C(=O)CCN2CCCCC2)C/C1=C/c1ccccc1	-4	-24%	6	.	.	5%
COc1ccc(CN2C(=O)c3cccnc3C2=O)cc1S(=O)(=O)N1CCCC(C)C1 (stereo not given)	-1	-11%	.	18%	56µM*	41%
CN(C)c1ccc(C2/C(=C(/O)c3ccc(Br)cc3)C(=O)C(=O)N2C)cc1 (stereo not given)	-5	?	.	40µM*	-3%	8%
CC(C)(C)C1CCC(=NNS(=O)(=O)c2ccc(Br)cc2)CC1 (stereo not given)	-1	-3%	-2	7.9µM*	9%	61%
O=C(NN1C(=O)/C(=C/C=C/c2ccco2)SC1=S)c1ccccc1O	-72*	8.9µM*	?	.	13µM*	13µM*
CN1CCN(c2nc(-c3cccs3)cs2)CC1	8	?	0	35µM*	?	-15%
Cc1cc(N2C(=O)c3ccccc3C2=O)no1	.	-11%	.	.	.	.
COc1ccc(OC)c(NC2c3ccccc3C(=O)N2c2cccnc2)c1 (stereo not given)	17	-33%	0	50µM*	-14%	44%
CC(CCc1ccccc1)NC(=O)C1CCN(S(=O)(=O)c2ccc(F)cc2)CC1 (stereo not given)	3	-4%	-3	-8%[0.501 µM]	-4%	36%
CCN(CC)c1ccc(/C=N/N2CCN(Cc3cccc4ccccc34)CC2)c(O)c1	?	7.1µM*	?	3%[2.33 µM]	?	?
CN1CCN(CC(=O)Nc2nc(-c3c[nH]c4ccccc34)cs2)CC1	-13	-34%	0	?	?	12%
Cc1ccc(NC(=O)CCS(=O)(=O)c2cc3c4c(c2)CCN4C(=O)CC3)c(C)c1	.	-6%	.	-8%[59 µM]	-15%	18%
c1ccc(N2CCN(c3ccccc3)C2c2cccnc2)cc1	-10	?	-11	?	?	-18%
COc1ccc(NC(=O)C(C)n2nc(-c3ccc(C)c(C)c3)ccc2=O)cc1OC (stereo not given)	.	-13%	.	-18%[59 µM]	-35%	40%
CCc1ccc(NC(=O)CSC2=Nc3ccccc3C3=NC(CCC(=O)NCCc4ccccc4)C(=O)N23)cc1 (stereo not given)	.	-30%	.	-4%[59 µM]	-22%	19%
CCCCN(C(=O)c1ccc(C)cc1)c1c(N)n(CCC)c(=O)[nH]c1=O	-1	-17%	37	11%	-11%	21%
COC(=O)c1ccc(C(=O)N2CCCC(Nc3ccc(C(C)C)cc3)C2)cc1 (stereo not given)	-9	?	-6	79µM*	?	12%
NC(=S)NN=Cc1nccc2c(N)cccc12	-93*	.	-88*	.	.	.
Cc1ccc(CN2CCN(c3ccccc3)CC2)o1	-7	20µM*	-4	22µM*	50µM*	?
CCOC(=O)c1cnc2ccccc2c1Nc1cc(C(=O)O)ccc1C	-2	-3%[11.4 µM]	.	50µM*	-1%	49%
CN(C(=O)c1ccc2c(c1)N(Cc1cccc(Cl)c1)C(=O)c1ccccc1S2(=O)=O)C1CCCCC1	.	-18%	.	-24%[59 µM]	1%	11%
CC(C)c1nc2ccc(C(=O)NCCCN3CCN(c4ccccc4)CC3)cc2o1	.	-19%	.	-7%[59 µM]	5%	43%[57 µM]
O=C1NC[C@H](Cc2ccccc2)N(CC2CCN(CCc3ccc(-c4ccccc4)cc3)CC2)C1=O	-3	-18%	-5	.	.	28%
CCC(=O)NC1CC(=O)N(c2ccc3c(c2)OCCO3)C1 (stereo not given)	.	-10%	.	-12%[59 µM]	2%	20%
CCc1ccc(CNC(=O)C2CCCN(c3nnc(C)c4c(C)n(-c5ccc(OC)cc5)nc34)C2)cc1 (stereo not given)	.	?	.	10µM*	-28%	-14%
